9 molecules from PubChem BioAssay (NCI) can be followed below.

Some test systems named below: SR leukemia; RPMI-8226 leukemia; OVCAR-8 ovarian; OVCAR-5 ovarian; OVCAR-4 ovarian; SK-OV-3 ovarian; IGROV1 ovarian; OVCAR-3 ovarian; HS 578T breast; NCI/ADR-RES ovarian; T-47D breast; MDA-MB-435 melanoma; SW-620 colon; MCF7 breast; HCT-116 colon; HCC-2998 colon; KM12 colon; BT-549 breast.
Common to all, as to test: NCI-60 one-dose screen, 48 h (100 = growth as untreated, 0 = no growth, -100 = all killed)
Conditions in all cases: 10 µM unless noted

This is part of a sample that, as a whole, favours compounds with a hit. Of some 83,000 tested, about 20% had one in any assay.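 The test compound was applied at a single concentration to cells in 96-well plates for 48 hours, and percent growth was recorded.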 Values without a mark were called inactive. Calls of active or inactive are those of the source. Rule for the calls: active = growth percent below 10; inactive = the rest.

As for `N/C(=N\C(N)=N\c1nc2ccccc2s1)c1ccc2ccccc2c1`, the growth was -17.6% (active) in the assay on SR leukemia; 76.7% in the assay on RPMI-8226 leukemia; 84.8% in the assay on OVCAR-8 ovarian; 102% in the assay on OVCAR-5 ovarian; 85% in the assay on OVCAR-4 ovarian; 116% in the assay on SK-OV-3 ovarian. The growth is 55.3% with IGROV1 ovarian; 109% in the assay with OVCAR-3 ovarian; 90.9% in the assay on HS 578T breast; 30.3% in the assay with NCI/ADR-RES ovarian; 79.2% with T-47D breast; 88.9% with MDA-MB-435 melanoma. Moreover, the growth in the assay on SW-620 colon was 110%; with MCF7 breast, 79.3%; in the assay on HCT-116 colon, 63.5%; with HCC-2998 colon, 116%; in the assay on KM12 colon it was 59.5%.

`COc1ccc(-c2nc3cccc(O)c3c(=O)n2Cc2ccccc2)cc1COc1ccc(NC(C)=O)cc1`: the growth in the assay with SR leukemia was 27.5% [3 µM]; with RPMI-8226 leukemia, 44.5% [3 µM]; with OVCAR-8 ovarian, 49.3% [3 µM]; in the assay on OVCAR-5 ovarian it was 64.2% [3 µM]; in the assay with OVCAR-4 ovarian, 83% [3 µM]; in the assay with SK-OV-3 ovarian, 67.2% [3 µM]. The growth with IGROV1 ovarian is 41.6% [3 µM]; in the assay on OVCAR-3 ovarian, 66.9% [3 µM]; in the assay with HS 578T breast it was 63.8% [3 µM]; in the assay on NCI/ADR-RES ovarian, 51.1% [3 µM]; in the assay on T-47D breast it was 76.5% [3 µM]; with MDA-MB-435 melanoma, 59.7% [3 µM]. The growth in the assay with SW-620 colon was 27.9% [3 µM]; in the assay with MCF7 breast it was 37.1% [3 µM]; in the assay on HCT-116 colon it was 22.1% [3 µM]; in the assay with HCC-2998 colon, 67.8% [3 µM]; with KM12 colon it was 39.8% [3 µM].

As to `CCCn1cnc2c(c1=N)C(c1ccc(F)cc1)c1sc3c(C)cccc3c1O2` (configuration not stated), the growth in the assay with SR leukemia is 8.4% (active); with RPMI-8226 leukemia it was -13.5% (active); in the assay on OVCAR-8 ovarian it was 40.2%; in the assay on OVCAR-5 ovarian, 42.4%; in the assay on OVCAR-4 ovarian, 35.8%; in the assay on SK-OV-3 ovarian it was 41.1%. Also, the growth in the assay with IGROV1 ovarian is 25.2%; in the assay with OVCAR-3 ovarian, -12.6% (active); with HS 578T breast, 13.7%; with NCI/ADR-RES ovarian, -11.8% (active); in the assay with T-47D breast, 38.3%; with MDA-MB-435 melanoma, -58% (active). In addition, the growth in the assay on SW-620 colon is 16.4%; with MCF7 breast it was 18.4%; in the assay with HCT-116 colon, 16.7%; with HCC-2998 colon it was 57.3%; in the assay with KM12 colon, 24.9%.

As for `NC(N)=Nc1ccc(Oc2cccc(Nc3ccc(Cl)cc3)c2)cn1`, the growth was -57.8% (active) with SR leukemia; -41.8% (active) in the assay with RPMI-8226 leukemia; 29.4% with OVCAR-8 ovarian; 48.3% in the assay with OVCAR-5 ovarian; 20.2% with OVCAR-4 ovarian; 53.2% with SK-OV-3 ovarian. Also, the growth in the assay on IGROV1 ovarian was 14.4%; with OVCAR-3 ovarian, -14.3% (active); with HS 578T breast it was 34.1%; in the assay with NCI/ADR-RES ovarian, 56.5%; with T-47D breast, 26.1%; with MDA-MB-435 melanoma it was 14.3%. In addition, the growth with SW-620 colon was -71.8% (active); in the assay with MCF7 breast, -76.7% (active); with HCT-116 colon, -73.4% (active); in the assay on KM12 colon it was -92.6% (active).

In the case of `Cc1ccc2c(c1)Oc1nc(N)c(C#N)c(N)c1C2Sc1ccc(F)cc1` (configuration not stated), the growth with SR leukemia is -15.6% (active); in the assay on RPMI-8226 leukemia, -24.1% (active); in the assay on OVCAR-8 ovarian it was -99.4% (active); in the assay on OVCAR-5 ovarian, -93.5% (active); with OVCAR-4 ovarian it was -99.3% (active); in the assay on SK-OV-3 ovarian it was -94.5% (active). The growth with IGROV1 ovarian is -91.3% (active); with OVCAR-3 ovarian, -88.1% (active); with HS 578T breast it was -38.1% (active); in the assay with NCI/ADR-RES ovarian, -89.4% (active); in the assay on BT-549 breast, -88.4% (active); in the assay on MDA-MB-435 melanoma, -93.6% (active). Besides, the growth is -63.6% (active) in the assay on SW-620 colon; -59.7% (active) in the assay on MCF7 breast; -89.9% (active) in the assay on HCT-116 colon; -90.9% (active) in the assay on HCC-2998 colon; -91.4% (active) in the assay with KM12 colon.

Take `CS(=O)(=O)Nc1cc(-c2ccc3ncc(C#N)c(NCc4ccccc4)c3c2)cnc1Cl`: the growth with SR leukemia is -18.9% (active); in the assay on RPMI-8226 leukemia it was -35.3% (active); in the assay on OVCAR-8 ovarian, 7.32% (active); in the assay on OVCAR-5 ovarian it was 3.75% (active); in the assay with OVCAR-4 ovarian, -6.69% (active); in the assay with SK-OV-3 ovarian, -15% (active). Further, the growth in the assay on IGROV1 ovarian was -17.4% (active); in the assay on OVCAR-3 ovarian, -5.17% (active); in the assay on HS 578T breast, -21.2% (active); in the assay on NCI/ADR-RES ovarian, 24.5%; in the assay on T-47D breast, 0.176% (active); in the assay on MDA-MB-435 melanoma, -6.33% (active). The growth in the assay with SW-620 colon is 4.13% (active); with MCF7 breast, 6.39% (active); in the assay on HCT-116 colon it was 4.12% (active); in the assay with HCC-2998 colon, 4.93% (active); with KM12 colon it was 8.53% (active).

Consider `C=C(C=O)[C@@H]1CC[C@]2(C)[C@H](CC=C3[C@H]4[C@@H](C)[C@H](C)CC[C@]4(C(=O)OC)CC[C@]32C)[C@@]1(C)CCC#N`, for which the growth was 0.262% (active) in the assay on SR leukemia; -11.9% (active) in the assay with RPMI-8226 leukemia; 20.1% in the assay with OVCAR-8 ovarian; 2.05% (active) in the assay with OVCAR-5 ovarian; 20.1% with OVCAR-4 ovarian; 69.7% with SK-OV-3 ovarian. Moreover, the growth in the assay with IGROV1 ovarian was -2.63% (active); in the assay on OVCAR-3 ovarian it was -58.2% (active); with HS 578T breast it was -14.4% (active); in the assay with NCI/ADR-RES ovarian, 8.1% (active); with T-47D breast it was 22.4%; with BT-549 breast, 12%. For the same molecule, the growth is -7.24% (active) with MDA-MB-435 melanoma; 0.12% (active) with SW-620 colon; -20.1% (active) in the assay with MCF7 breast; -57.8% (active) with HCT-116 colon; -4.32% (active) with KM12 colon.

For `COC[C@]12CCC(C)(C)C[C@H]1C1=CC[C@@H]3[C@@]4(C)CCCNC(C)(C)[C@@H]4CC[C@@]3(C)[C@]1(C)CC2`, the growth was -55% (active) with SR leukemia; -34.8% (active) in the assay with RPMI-8226 leukemia; 52.2% in the assay with OVCAR-8 ovarian; 5.67% (active) in the assay on OVCAR-5 ovarian; -18.9% (active) in the assay with OVCAR-4 ovarian; 75.9% in the assay on SK-OV-3 ovarian. Besides, the growth in the assay on IGROV1 ovarian is -54.4% (active); in the assay with OVCAR-3 ovarian, -46.9% (active); with HS 578T breast it was -44.6% (active); in the assay on NCI/ADR-RES ovarian, -88% (active); with T-47D breast, 28.8%; with MDA-MB-435 melanoma, -76.3% (active). Besides, the growth is -61.6% (active) with SW-620 colon; -71% (active) with MCF7 breast; -89.6% (active) with HCT-116 colon; -91.2% (active) with HCC-2998 colon; -25.6% (active) in the assay on KM12 colon.

With `O=C(Nc1ccc(Br)cc1)Nc1nc2ccc([N+](=O)[O-])cc2s1`, the growth was -27.9% (active) with SR leukemia; -35% (active) in the assay on RPMI-8226 leukemia; 8.82% (active) with OVCAR-8 ovarian; 19.4% in the assay with OVCAR-5 ovarian; -10.6% (active) in the assay on OVCAR-4 ovarian; -5.7% (active) in the assay with SK-OV-3 ovarian. For the same molecule, the growth with IGROV1 ovarian was 21.8%; in the assay on OVCAR-3 ovarian it was -5.56% (active); with HS 578T breast, -3.63% (active); in the assay on NCI/ADR-RES ovarian, 3.27% (active); in the assay on T-47D breast it was -19% (active); in the assay on MDA-MB-435 melanoma, -9.22% (active). For the same molecule, the growth in the assay with SW-620 colon is 3.15% (active); in the assay with MCF7 breast it was 1.05% (active); in the assay on HCT-116 colon, 2.73% (active); in the assay on HCC-2998 colon it was 1.25% (active); in the assay on KM12 colon, 0.616% (active).
